Compounds with a hit are over-represented: about 7.4% of the library has one in this group of screens.
SNCA expr inhib: reduces expression of the alpha-synuclein gene | actives 0.17% (n = 140,000) | Potency, µM (highest dose often 57.2 µM), for the others: at the highest dose activity change, negative = inhibition, usual class: inhibitors | AID 1671194 | HEK-293 SNCA-luciferase knock-in, luminescence, 24 h;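 also: plate controls were DMSO cells for no effect and cell-free wells for full effect; nearly all actives have a fitted effect of over 45% in size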
SNCA viab count: cell viability loss counter-screen. Potency, µM (doses to about 57.1 µM), for inactives: top-dose activity change, negative = cytotoxicity, usual class: cytotoxic. actives 0.12% (n = 150,000). HEK-293-SNCA-luc viability, GF-AFC fluorescence, 24 h;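 also: 0% = DMSO-treated cells and -100% = medium-only wells without cells; nearly all actives have a fitted effect of over 30% in size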
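Cytotoxicity counterscreen: after 24 h compound treatment of genome-edited SNCA-luciferase HEK-293 cells, live-cell protease substrate GF-AFC read by fluorescence after 30 min; activity scaled between DMSO (0%) and medium-only (-100%), curves Hill-fitted.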
NPR1 antag: blocks ANP-stimulated signaling of human Npr1 receptor; AID 1347048; P16066; HEK293 hNpr1 GloSensor cGMP, ANP-stimulated luminescence; Potency, µM (highest dose often 46.3 µM), for the others: at the top dose activity change, negative = inhibition, most hits filed as inhibitors; actives 1.6% (n = 76,000); calls by dose curve; also: nearly all actives have a fitted effect of over 60% in size
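Compound pre-incubated 30 min at room temperature on GloSensor-loaded HEK293 cells stably carrying hNpr1 and the pGS-40F cGMP biosensor. Stimulation uses hNppA at 0.1 nM final; luminescence is taken at baseline and 20 min post-agonist.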
3T3 cytotox: NIH 3T3 cell cytotoxicity | actives 4.3% (n = 94,000) | Potency, µM (top dose mostly 96.7 µM), for the others: top-dose activity change, negative = cytotoxicity, most hits filed as inhibitors | NIH 3T3 viability, CellTiter-Glo ATP luminescence, 48-72 h | AID 1345082; also: nearly all actives have a fitted effect of over 55% in size
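Cells were seeded at 400 per well, treated with pin-transferred compound, and kept 48 or 72 hr at 37 °C before CellTiter-Glo addition and luminescence imaging of cellular ATP.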
HEK cytotox: HEK 293 cell cytotoxicity | HEK 293 viability, ATP luminescence (CellTiter-Glo), 48-72 h | Potency, µM (doses to about 115 µM), without a hit: at the highest dose activity change, negative = cytotoxicity, actives largely listed as inhibitors | actives 6.6% (n = 94,000) | AID 1345083; also: nearly all actives have a fitted effect of over 60% in size
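Viability of HEK 293 cells, plated at 250 cells/well, was judged by cellular ATP after compound treatment for 48 or 72 hr. Luminescence was imaged 10 min after CellTiter-Glo addition at room temperature.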
FLuc inh: blocks purified firefly luciferase enzyme activity; purified P. pyralis luciferase, luminescence, biochemical; Potency, µM (highest dose often 115 µM), usual class: inhibitors; P08659; actives 2.5% (n = 76,000); also: nearly all actives have a fitted effect of over 65% in size
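FLuc 10nM, D-luciferin 10uM, ATP 10uM, Mg acetate 10mM, Tris acetate pH 7.5, Tween/BSA; cpd qHTS; enzyme added last; CCD luminescence.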
Starred values were filed as active, the others as inactive; ! = not confirmed by another sample; [ ] = remark or other dose. Unless noted, calls follow the shape of the dose curve; as a rule, active = well fitted curve in the direction sought with a large enough effect; inconclusive = small, poorly fitted or top-dose-only effect, or another doubt; inactive = no such curve, though single readings can be large; an effect the other way counts as inactive or inconclusive. Unless noted, % is scaled to controls: 0 for no effect and ±100 for the full control effect; potency is read from the fitted curve at half-maximal effect.

Screening Cc1ccc(CN2CCC3(CC2)CC(c2cccnc2)=NO3)cc1 returned SNCA expr inhib -25%[87.6 µM], SNCA viab count -1%[87.6 µM], NPR1 antag -17%[70.6 µM], 3T3 cytotox inconclusive, HEK cytotox 79µM*! and FLuc inh inactive.
For O=C(Nc1ccc(Cl)cc1)c1ccc(Cn2ccn3nc4c(c3c2=O)CCCC4)cc1 the results were SNCA expr inhib 38%, SNCA viab count -14%, NPR1 antag -3%, 3T3 cytotox -9%, HEK cytotox inconclusive and FLuc inh inactive.
Screening O=[S+]([O-])(c1ccccc1)N1CC2(COCCN(c3nccc(C(F)(F)F)n3)C2)C1 returned SNCA expr inhib 32%[87.6 µM], SNCA viab count -1%[87.6 µM], NPR1 antag -5%[70.6 µM], 3T3 cytotox inconclusive, HEK cytotox 89µM* and FLuc inh inactive.
`CCN1c2cc(C(=O)Nc3cccc(OC)c3)ccc2C(=O)N2CCCCCC21` (stereo not given) gave SNCA expr inhib -2%, SNCA viab count 13%[12.5 µM], NPR1 antag -7%, 3T3 cytotox inconclusive, HEK cytotox 32µM* and FLuc inh inactive.
For O=C(Nc1ccc2c(N3CCOCC3)ncnc2c1)c1ccc(Br)o1 the results were SNCA expr inhib -16%, SNCA viab count -17%, NPR1 antag 3%, 3T3 cytotox inconclusive, HEK cytotox 40µM* and FLuc inh inactive.
`O=C(NCC1CC1)c1nc2c(o1)CCN(Cc1cccc(O)c1)CC2` gave SNCA expr inhib 68%[87.6 µM], SNCA viab count 5%[87.6 µM], NPR1 antag 4%[70.6 µM], 3T3 cytotox 100µM*, HEK cytotox inconclusive and FLuc inh inconclusive.
Screening CC(C)C[C@@H]1N[C@H](C(=O)N2CCOCC2)Cc2cn(Cc3cccnc3)c3cccc1c23 returned SNCA expr inhib -24%[87.6 µM], SNCA viab count -4%[87.6 µM], NPR1 antag -12%[70.6 µM], 3T3 cytotox -15%[138 µM], HEK cytotox -26%[172 µM] and FLuc inh inactive.
For Cc1cccc(C=NNc2cc(N3CCOCC3)nc(OCCc3ccccn3)n2)c1 the results were SNCA expr inhib 78% and SNCA viab count -1%.
`CCCNC(=O)[C@@H]1Cc2cn(Cc3ccccn3)c3cccc(c23)[C@H](CC(C)C)N1` gave SNCA expr inhib inconclusive, SNCA viab count inconclusive, NPR1 antag -26%[70.6 µM], 3T3 cytotox inconclusive, HEK cytotox inconclusive and FLuc inh inactive.
COc1cc(O)ccc1-c1nc2ccc(Br)cn2c1Nc1ccccc1C was read as SNCA expr inhib inconclusive and SNCA viab count 14µM*.
`O=C(NCCc1ccccc1F)c1ccc2nc(-c3cccnc3Cl)oc2c1` gave SNCA expr inhib 31%, SNCA viab count 5%, 3T3 cytotox -26% and HEK cytotox 40µM*.
COc1ccc(-c2cc(N3CCCN(C(=O)c4ccc(Br)cc4)CC3)n[nH]2)cc1 was read as SNCA expr inhib 29%, SNCA viab count -16%, NPR1 antag -6%, 3T3 cytotox inconclusive, HEK cytotox inconclusive and FLuc inh inactive.
`O=C(C1CCCCC1)N1CCC2(CC1)CC(N(Cc1ccc(F)cc1)C1CC1)CCO2` (stereo not given) gave SNCA expr inhib -11%, SNCA viab count 22%, NPR1 antag -21%, 3T3 cytotox inconclusive, HEK cytotox 45µM* and FLuc inh inactive.
For COc1ccc(-c2noc([C@@H]3C[C@H](NS(=O)(=O)c4ccc(OC)cc4)CN3C)n2)cc1 the results were SNCA expr inhib 80%, SNCA viab count -17%, NPR1 antag inconclusive, 3T3 cytotox inconclusive, HEK cytotox 40µM* and FLuc inh 22µM*.
CC1=C[C@@H](CN2CCOCC2)[C@H](C(C)C)C[C@H]1Cc1nnc(-c2ccccc2)o1 was read as SNCA expr inhib -9%[87.6 µM], SNCA viab count -23%[87.6 µM], NPR1 antag -8%[70.6 µM], 3T3 cytotox inconclusive, HEK cytotox 89µM* and FLuc inh inactive.
`CC(NC(=O)Cc1ccc(NC(=O)N2CCCCc3ccccc32)cc1)c1ccccc1` (stereo not given) gave SNCA expr inhib -12% and SNCA viab count -10%.
Screening Cc1nnc([C@@H]2CC(F)(F)CN2C(=O)c2c(C)noc2C)o1 returned SNCA expr inhib -1%, SNCA viab count -1%, NPR1 antag 10%, 3T3 cytotox inactive, HEK cytotox inactive and FLuc inh inactive.
`COc1ccccc1-c1cc(C(=O)Nc2ccc3c(c2)C(=O)N2CCC[C@H]2C(=O)N3)[nH]n1` gave SNCA expr inhib 10%, SNCA viab count -4%, NPR1 antag 2%, 3T3 cytotox inconclusive, HEK cytotox inconclusive and FLuc inh inactive.
For O=[S+]([O-])(Nc1cccnc1)c1ccc2c(c1)OCCN(Cc1ccsc1)C2 the results were SNCA expr inhib 0%[87.6 µM], SNCA viab count 5%[87.6 µM], NPR1 antag inconclusive, 3T3 cytotox inconclusive, HEK cytotox inconclusive and FLuc inh inactive.
Screening COc1ccc(OC)c(NC(=O)C2(CCO)CCN(c3ncccn3)C2)c1 (stereo not given) returned SNCA expr inhib 8%, SNCA viab count 5%, NPR1 antag -3%, 3T3 cytotox -25%, HEK cytotox -23% and FLuc inh inactive.
For CC(C)(C)c1cc(CN2CCN(CC(O)c3ccc(Cl)cc3)CC2)cc(C(C)(C)C)c1O (stereo not given) the results were SNCA viab count -28%.
For COc1cc2c(c(OC)c1O)C(c1ccc(O)cc1)C1C(=O)OC3C(COC(=O)C1=C2)OC(CO)(OC1OC(COC(=O)/C=C/c2ccc(OC4OC(C)C(O)C(O)C4O)cc2)C(O)C(O)C1O)C3O (stereo not given) the results were SNCA viab count 13%[12.5 µM].
For CCNC(=O)N[C@H]1CO[C@H]2[C@@H]1OC[C@@H]2Nc1nccc(-c2ccc(-c3ccccc3)cc2)n1 the results were SNCA expr inhib -3%, SNCA viab count -11%, NPR1 antag 11µM*, 3T3 cytotox -29%, HEK cytotox 10µM* and FLuc inh inconclusive.
